The results in this text go back to PubChem BioAssay AID624167 (Sanford-Burnham Center for Chemical Genomics, 2012).

Molecules are shown by their SMILES.

The nature of this assay: inhibition of PEG-3 promoter-driven reporter – cell-based, HeLa, luciferase, CREF/GAPDH counter-screen panel, dose response (AID 624167). As to conditions: CREF/GAPDH counter-screens; run 2, dose range 1, at 100 µM (top of the series).
On to `O=C(N/N=C/c1cc([N+](=O)[O-])ccc1O)c1ccc(COc2ccc3c(c2)CCC3)o1`, for which the inhibition was -2.8%.

Take `Cc1ccc(C(C[N+](=O)[O-])Sc2ccc(N)cc2)cc1` (stereo not drawn): the inhibition turned out to be 99.2%. Take `CC(C)CCCCCCCCCCCCC(=O)NCC(=O)NC1C(O)C(O)C(Nc2ncnc3nc[nH]c23)OC1C(O)CO` (stereo not drawn): the inhibition is 98.2%. Take `CN1CCC2(CC1)N=C(c1ccc(F)cc1)C(=S)N2C(=O)c1ccc(C(C)(C)C)cc1`: the inhibition came to 97.8%. The result for `O=c1cnnc(N/N=C/c2ccccn2)[nH]1` reads 9.22%. `CN1OC[C@@H]2CN(S(=O)(=O)c3cccc(C(F)(F)F)c3)[C@H](c3ccc(-c4cc5ccccc5o4)cc3)C[C@@H]21`: the inhibition was 70.9%.

Regarding `CC1=CC2C(C(O)CC3(C)C2CC(C)C32OCOC23COCO3)C2(C)C/C(=C\O)C(=O)C=C12` (stereo not drawn), the inhibition worked out at 100%. As for `CCc1ccn2cc(-c3ccc4c(c3)OCO4)nc2c1`, the inhibition was 97.5%.

For the compound `CC(=O)c1sc2c(c1OC(=O)c1ccc(Cl)cc1Cl)c(=O)n(-c1ccccc1)c(=S)n2-c1ccccc1`, the inhibition worked out at 79.3%.

For `CN(C)S(=O)(=O)c1ccc(-c2csc(N/N=C/c3ccc(O)cc3)n2)cc1`, the inhibition was 91.1%. As to `CN(C)c1c([N+](=O)[O-])cc(N2C(=O)C=CC2=O)cc1[N+](=O)[O-]`, the inhibition was found to be 98.5%. The result for `CS(=O)(=O)c1ccc(-c2cn3cc(C(=O)O)ccc3n2)cc1` reads 78.3%; that for `Cc1cc(NC(c2ccc(Cl)cc2)c2ccc3cccnc3c2O)no1` (stereo not drawn), 55.8%.

On to `CC(=O)NC(c1ccc(Cl)cc1)c1ccc2cccnc2c1O` (stereo not drawn), for which the inhibition turned out to be 64.1%.

For the compound `Nc1nonc1-n1nnc(C(=O)N/N=C/c2cc(Br)ccc2O)c1CNc1ccccc1`, the inhibition stood at 66.5%. For the compound `CC1CC(C)C(=O)C(C(CC2CC(=O)NC(=O)C2)OC(=O)CC(=O)c2ccccc2)C1` (stereo not drawn), the inhibition was determined as 90.5%. In the case of `CCCC(=O)NC(c1ccc(C(C)C)cc1)c1ccc2cccnc2c1O` (stereo not drawn), the inhibition came out at 45.7%. On to `COc1ccc(-n2c(O)c(/C=N/Nc3nc(C)cc(C)n3)c3ccccc3c2=O)cc1OC`, for which the inhibition is -21.1%.

In the case of `Cc1ccccc1CNC(=O)C1CCCN(c2nnc(C)c3c(C)n(-c4ccccc4)nc23)C1` (stereo not drawn), the inhibition was 94.8%. The result for `O=C(CNc1ccccc1)N/N=C/c1c(O)ccc2ccccc12` reads 63.7%; that for `COc1cc(OC)c2cc(C(=O)N/N=C/c3ccccc3O)[nH]c2c1`, 73.3%; that for `CCCCCCCn1c(=N)n(CC(=O)c2ccco2)c2ccccc21`, 90.6%. In the case of `COc1ccc(-n2cc(-c3ccccc3)c3c(N4CCOCC4)ncnc32)cc1`, the inhibition turned out to be 91.3%. Take `CCCCC(=O)NC(c1ccccc1)c1ccc2cccnc2c1O` (stereo not drawn): the inhibition came to 45.2%. The result for `CC(C)CC1C(=O)N(Cc2cn(Cc3ccco3)nn2)CCS(=O)(=O)N1Cc1ccc(-c2ccc(F)cc2)cc1` (stereo not drawn) reads 54.7%; that for `CCCC(=O)NC(c1ccc(C)cc1)c1ccc2cccnc2c1O` (stereo not drawn), 57.9%. The result for `O=C(CCn1cnc(-c2ccccc2)c1-c1ccccc1)N/N=C/c1ccccc1O` reads 55.9%. In the case of `CN(C(=O)COC(=O)/C=C/c1cccc([N+](=O)[O-])c1)C1CCS(=O)(=O)C1` (stereo not drawn), the inhibition was -31.8%. Take `CCCn1nc(C(=O)Nc2nc(-c3ccccn3)cs2)c2ccccc2c1=O`: the inhibition was 37.9%. Regarding `O=C(NNC(=O)c1cccnc1SCc1cccc([N+](=O)[O-])c1)c1ccccn1`, the inhibition is -38.1%. The result for `CCCC(=O)NC(c1ccc(Cl)cc1)c1ccc2cccnc2c1O` (stereo not drawn) reads 70.1%. `O=C1C=CC(=O)N1c1ccc(-c2nc3ccccc3o2)cc1`: the inhibition amounted to 90.3%. As for `Oc1[nH]c2ccc(Br)cc2c1N=NC(=S)N1CCOCC1`, the inhibition is 63.5%.
